We go through five compounds from the supplement of paper PMC10037445.

Assay [1] concerns RAW-Dual. As to the kind of experiment: IRF Lucia reporter activity, fold change vs agonist alone; higher = enhanced IRF activity. The following applies: library stock concentration (final ~1000-fold dilution): 10 mM, agonist: MPLA (TLR4) […]. The essentials: (§1)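 Supernatant from RAW-Dual macrophages was read after 20 hours for IRF by QuantiLuc luminescence and for NF-κB by QuantiBlue absorbance at 620 nm. The cells (50,000 cells/well in DMEM, 384-well plates, 37 °C, 5% CO2) had received 50 nL of library stock by pin tool and, 1 h later, a PRR agonist. Reporter activity is expressed relative to agonist-alone wells as fold change, and wells were flagged cytotoxic if IncuCyte confluency was under 70% of agonist controls in both mask sets.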

For assay [2], the system named is RAW-Dual. Briefly: IRF Lucia reporter activity, fold change vs agonist alone; cytotoxicity flag (confluency mask): not cytotoxic; higher = enhanced IRF activity. The settings on record: library stock concentration (final ~1000-fold dilution): 10 mM. The essentials: as §1
The test system of assay [3] is RAW-Dual. As to the kind of experiment: IRF Lucia reporter activity, fold change vs agonist alone; cytotoxicity flag (confluency mask): cytotoxic (confluency <70% of control); higher = enhanced IRF activity. The following applies: library stock concentration (final ~1000-fold dilution): 10 mM. In short, it runs like this: as §1
Setting [4] is: cytotoxicity flag (confluency mask): not cytotoxic.
The mark [5] stands for this setting: agonist: 3'3'-cGAMP (STING) 10 ug/mL.

Molecules are shown by their SMILES. The full ranking holds about 2,900 compounds; the median of “IRF Lucia reporter activity, fold change vs agonist alone” is about 0.9, and the highest 2% start at about 2.8. Many of the other results were omitted from the sample, so the highest values are more common in it than they were.

Take `CCC(C)C(NC(=O)C(C(C)CC)N(C)C(C)=O)C(=O)NC(=O)C(NC(CC(C)C)C(=O)C1(C)CO1)C(C)O` (stereo not drawn): the “IRF Lucia reporter activity” value in assay [1] (setting [4]) came out at 2.09; in assay [2] (setting [5]) it was 1.55; in assay [2] (agonist: LPS (TLR4) 0.1 ug/mL), 4.46.
`COc1cc2c(cc1OC)C(Cc1ccc(O)c(Oc3cc4c(cc3OC)CCN(C)C4Cc3ccc(O)cc3)c1)N(C)CC2.[O-][Cl+3]([O-])([O-])O` (stereo not drawn): the “IRF Lucia reporter activity” value in assay [2] (setting [5]) stood at 0.0548; in assay [2] (agonist: LPS (TLR4) 0.1 ug/mL) it was 0.74.
As for `Cc1sc2c(c1C)C(c1ccc(Cl)cc1)=NC(CC(=O)OC(C)(C)C)c1nnc(C)n1-2` (stereo not drawn), the “IRF Lucia reporter activity” value turned out to be 0.122 in assay [1] (cytotoxicity flag (confluency mask): cytotoxic (confluency <70% of control)), 0.193 in assay [3] (setting [5]) and 0.185 in assay [3] (agonist: LPS (TLR4) 0.1 ug/mL).
With `CC(C)c1ccc2c(c1O)CCC1C3=C(CCC21C)C(=O)OC3` (stereo not drawn), the “IRF Lucia reporter activity” value was found to be 0.917 in assay [2] (setting [5]) and 1.25 in assay [2] (agonist: LPS (TLR4) 0.1 ug/mL).
Consider `CCC12C=CCN3CCC4(c5ccc(OC)cc5N(C)C4C(O)(C(=O)OC)C1OC(C)=O)C32` (stereo not drawn), for which the “IRF Lucia reporter activity” value in assay [1] (setting [4]) worked out at 1.06; in assay [2] (setting [5]), 0.891; in assay [2] (agonist: LPS (TLR4) 0.1 ug/mL), 1.25.
